{
  "source": "PubChem BioAssay AID504895",
  "about": "(National Center for Advancing Translational Sciences (NCATS), 2011)",
  "note": "Inconclusive results are not listed. Entries that show only a call come without a potency. The source made the active and inactive calls. The call rests on the fitted dose curve; in most records, active means well fitted curve in the direction sought with a large enough effect; inconclusive means small, poorly fitted or top-dose-only effect, or another doubt; inactive means no such curve, though single readings can be large or run the other way.",
  "data": [
    {"biological_target": "Protein phosphatase EYA2 (Homo sapiens) (UniProt O00167)", "sequence (O00167 whole entry, looked up)": "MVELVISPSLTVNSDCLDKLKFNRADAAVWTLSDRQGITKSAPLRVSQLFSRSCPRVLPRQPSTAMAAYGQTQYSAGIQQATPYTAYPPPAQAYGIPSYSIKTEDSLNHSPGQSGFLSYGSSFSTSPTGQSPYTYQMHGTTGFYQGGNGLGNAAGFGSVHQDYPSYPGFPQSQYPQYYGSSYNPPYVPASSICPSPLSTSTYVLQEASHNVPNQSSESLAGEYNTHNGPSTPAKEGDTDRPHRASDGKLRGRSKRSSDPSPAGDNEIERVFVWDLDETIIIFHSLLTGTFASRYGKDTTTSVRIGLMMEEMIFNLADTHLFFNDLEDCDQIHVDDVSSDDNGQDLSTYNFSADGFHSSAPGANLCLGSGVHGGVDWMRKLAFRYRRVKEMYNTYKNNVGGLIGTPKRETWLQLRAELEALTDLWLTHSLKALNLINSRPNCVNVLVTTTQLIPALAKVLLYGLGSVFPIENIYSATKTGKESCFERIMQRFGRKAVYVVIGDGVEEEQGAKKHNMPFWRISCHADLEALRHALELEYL", "assay": "Inhibitors of Eya2ED: Hit Confirmation in Primary Screen", "settings": "Recombinant Eya2ED, OMFP fluorescence phosphatase assay; series mostly up to 76.9 µM", "source_text": "The Eya proteins (Eya1-4) were originally identified as essential co-activators of the Six1 transcription factor. […] Knockdown of Six1 decreases cancer cell proliferation and metastases in several different cancer models. […] A fluorescence-based HTS assay has been perfomed against the Molecular Libraries Small Molecule Repository (MLSMR) and has the AID 488837 in this database. After completion of the primary screen, hits were re-ordered and tested again in the primary screen in a 12 point titration. NIH Chemical Genomics Center [NCGC] NIH Molecular Libraries Probe Centers Network [MLPCN] MLPCN Grant: DA030559-01 Assay Submitter (PI): Rui Zhao, University of Colorado, Denver\nThe Eya2 enzyme was kindly provided by the laboratory of Dr. Rui Zhao. The 3-O-methyl-fluorescein phosphate (OMFP) substrate and all buffer reagents were purchased from Sigma Aldrich. qHTS Assay Setup: 1. Buffer- 50 mM HEPES pH 7.5, 50 mM NaCl, 5 uM MgCl2, 0.05% BSA, 1 mM DTT. 2. OMFP Stock- 10 mM solution prepared in 100% DMSO and stored in single use aliquots at -20C. Assay Procedure- 1. Dispense 1.5 ul per well of Eya2 at 0.2 uM in black medium binding 1536 well Greiner plate 2. Transfer 23 nl of compound and control compound (EGTA) to plate 3. Incubate at ambient for 10 minutes 4. Dispense 1.5 ul per well of OMFP at 50 uM 5. Incubate at ambient for 10 minutes 6. Read on ViewLux using Excitation = 485 nm, Emission = 525 nm", "values": [
      {"compound": "Cn1cccc1C(=O)Nc1ccc(Cl)c(S(=O)(=O)N2CCCCC2)c1", "Potency": "inactive"},
      {"compound": "O=C(COc1cccc(C(F)(F)F)c1)NCC(c1ccco1)N1CCCC1", "note": "(stereo not given)", "Potency": "inactive"},
      {"compound": "Cc1cc(C(=O)N/N=C/C=C/c2ccc3c(c2)OCO3)n[nH]1", "Potency": "inactive"},
      {"compound": "CCN(C(=O)COC(=O)c1cc(OC)c(OC)cc1[N+](=O)[O-])C1CCS(=O)(=O)C1", "note": "(stereo not given)", "Potency": "inactive"},
      {"compound": "COc1ccc(NS(=O)(=O)c2cc([N+](=O)[O-])ccc2NN=Cc2ccccc2OCC(=O)O)cc1", "Potency": "inactive"},
      {"compound": "Cn1cccc1CC(=O)NNC(=S)NC(=O)c1ccc(F)cc1", "Potency": "inactive"},
      {"compound": "Cc1ccc2occ(/C=N/NC(=O)[C@@H](N)Cc3ccccc3)c(=O)c2c1", "Potency": "inactive"},
      {"compound": "CCOC(=O)CN(C(=O)CN1CCC(n2nnc3cc(C)ccc32)CC1)c1ccccc1", "Potency": "inactive"},
      {"compound": "O=C(N/N=C/c1ccc(Sc2ccccn2)o1)c1cc2ccccc2cc1O", "Potency": "inactive"},
      {"compound": "Cc1c(NC(=O)C(C)OC(=O)CCC2CCCC2)c(=O)n(-c2ccccc2)n1C", "note": "(stereo not given)", "Potency": "inactive"},
      {"compound": "O=C(NCc1ccccn1)C1CCCN(Cc2cnn(-c3ccccc3)c2-n2cccc2)C1", "note": "(stereo not given)", "Potency": "inactive"},
      {"compound": "CCCOc1ccc(S(=O)(=O)N2CCN(C)CC2)c2ccccc12", "Potency": "inactive"},
      {"compound": "Cc1cccc(-n2c(-c3csc(C(C)C)c3)n[nH]c2=S)c1", "Potency": "inactive"},
      {"compound": "O=C1/C(=C/c2cccs2)N=C(c2cccs2)N1Nc1ccccc1", "Potency": "inactive"},
      {"compound": "CCOc1ccc(S(=O)(=O)NC(C)C(=O)NCc2ccncc2)cc1", "note": "(stereo not given)", "Potency": "inactive"},
      {"compound": "COc1ccc(NC(=O)CNc2cc(S(=O)(=O)N3CCOCC3)ccc2N2CCOCC2)c(OC)c1", "Potency": "inactive"},
      {"compound": "COc1ccc2oc(C(=O)OCC(=O)N3CCCCC3C)c(C)c2c1", "note": "(stereo not given)", "Potency": "inactive"},
      {"compound": "COc1cc2c(cc1OC)C(c1c(Cl)cccc1Cl)NC(=O)C2", "note": "(stereo not given)", "Potency": "inactive"},
      {"compound": "CC(C)Cc1nnc(NC(=O)c2cc3c(s2)CCC3)s1", "Potency": "inactive"},
      {"compound": "Cc1nnc(SC(C)C(=O)Nc2ccc3ccccc3c2)[nH]c1=O", "note": "(stereo not given)", "Potency": "inactive"},
      {"compound": "O=C(Cc1coc2cc(O)ccc12)NNC(=O)c1ccc(Br)s1", "Potency": "inactive"},
      {"compound": "CCOc1cc(C)c(Cl)cc1S(=O)(=O)NCc1ccco1", "Potency": "inactive"},
      {"compound": "COc1ccc(-c2nnn(-c3cc(Cl)cc(Cl)c3)c2N)cc1", "Potency": "inactive"},
      {"compound": "COC(=O)/C=C1\\NCCNC1=O", "Potency": "inactive"},
      {"compound": "CS(=O)(=O)c1ccc2nc(NC(=O)c3cccc([N+](=O)[O-])c3)sc2c1", "Potency": "inactive"},
      {"compound": "CC(NC(=S)NNS(=O)(=O)c1ccc(C(C)(C)C)cc1)c1ccccc1", "note": "(stereo not given)", "Potency": "inactive"},
      {"compound": "Cc1ccc(NC(=O)CC2C(=O)NC3CCCCC3N2C(=O)c2ccc(F)cc2)cc1C", "note": "(stereo not given)", "Potency": "inactive"},
      {"compound": "Cc1cc(C(N)=O)nn1-c1c(Cl)cc(Cl)cc1Cl", "Potency": "inactive"},
      {"compound": "O=S(=O)(Cc1ccccc1Cl)N1CCN(Cc2ccc3c(c2)OCO3)CC1", "Potency": "inactive"},
      {"compound": "Cc1cc(C(=O)Nc2ccc(N3CCCCC3)cc2)no1", "Potency": "inactive"},
      {"compound": "O=C(NCCc1ccc(Cl)cc1)C1CCN(C(=O)N2CCOc3ccccc32)CC1", "Potency": "inactive"},
      {"compound": "O=C(NC1CCCCC1)c1cc2nc3c(c(C(F)(F)F)n2n1)CCCC3", "Potency": "inactive"},
      {"compound": "CC(=O)c1ccc(NC(=O)C2(c3ccccc3)CC2(Cl)Cl)cc1", "note": "(stereo not given)", "Potency": "inactive"},
      {"compound": "CC(=O)c1c(C)[nH]c(C(=O)COC(=O)COc2ccccc2)c1C", "Potency": "inactive"},
      {"compound": "Cc1onc(-c2ccccc2Cl)c1C(=O)OCC(=O)N1CCC(C)CC1", "Potency": "inactive"},
      {"compound": "COc1c(O)ccc(/C=N\\NC(=O)c2ccc3c(c2)OCO3)c1[N+](=O)[O-]", "Potency": "inactive"},
      {"compound": "O=S(=O)(c1ccc(F)cc1)N1CCC2(CC1)OCCN2S(=O)(=O)c1cccs1", "Potency": "inactive"},
      {"compound": "C=CCC1(C#N)C(=S)NC(C)=C(C(=O)OCC)C1c1ccccc1", "note": "(stereo not given)", "Potency": "inactive"},
      {"compound": "CC(C)CN1C(=O)c2ccc(NC(=O)c3ccccc3F)cc2C1=O", "Potency": "inactive"},
      {"compound": "O=C(O)C1CC(=O)N(c2ccc(Br)cc2)C1", "note": "(stereo not given)", "Potency": "inactive"}
    ]}
  ]
}
